High-throughput results (PubChem BioAssay)
PNC assembly inh = perinucleolar compartment assembly inhibition; PC3M PTB-GFP, PNC prevalence imaging, 16 h; stronger effect = lower value; activity change (PNC), negative = inhibition, % at 10 µM; 3.1% of 140,000 active; AID 2417;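 active means readout at or below -70, meaning at least 70% loss of cells showing the perinucleolar compartment, a nuclear body marking cancer cells; inconclusive means readout between -30 and a set limit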
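Compounds are pinned in duplicate onto adhered PC3M cells stably expressing GFP-tagged PTB and incubated 16 h at 37 C. Cells are then fixed, nuclei stained with Hoechst, and PNC-positive cells counted.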
KDM4E inh = blocks human JMJD2E demethylase activity; B2RXH2; AID 2147; Potency, µM (top dose mostly 57.1 µM), actives largely listed as inhibitors; JMJD2E catalytic domain, FDH-coupled NADH fluorescence (FDH is formaldehyde dehydrogenase); 1.6% of 230,000 active; further: nearly all actives have a fitted effect of over 50% in size
Target sequence (B2RXH2 1-337 limits assumed): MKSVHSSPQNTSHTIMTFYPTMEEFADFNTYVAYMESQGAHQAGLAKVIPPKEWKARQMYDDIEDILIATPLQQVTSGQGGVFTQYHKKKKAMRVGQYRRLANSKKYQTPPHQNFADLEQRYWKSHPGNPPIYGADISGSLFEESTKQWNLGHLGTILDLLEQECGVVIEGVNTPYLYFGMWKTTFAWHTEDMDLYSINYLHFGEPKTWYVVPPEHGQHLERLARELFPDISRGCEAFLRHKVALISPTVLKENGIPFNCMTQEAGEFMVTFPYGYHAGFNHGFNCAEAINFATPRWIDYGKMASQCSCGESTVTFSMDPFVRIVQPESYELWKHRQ
ALDH1A1 block = inhibitors of human aldehyde dehydrogenase 1A1 | P00352 | Purified ALDH1A1, NADH fluorescence, propionaldehyde substrate | Potency, µM (doses to about 75.3 µM), usual class: inhibitors | 7.3% of 220,000 active
HPGD block = blocks human HPGD enzyme activity; AID 894; Potency, µM, actives largely listed as inhibitors; P15428; 4.3% of 150,000 active; purified HPGD, NADH fluorescence kinetic, PGE2 substrate
Target sequence (P15428 whole entry, looked up): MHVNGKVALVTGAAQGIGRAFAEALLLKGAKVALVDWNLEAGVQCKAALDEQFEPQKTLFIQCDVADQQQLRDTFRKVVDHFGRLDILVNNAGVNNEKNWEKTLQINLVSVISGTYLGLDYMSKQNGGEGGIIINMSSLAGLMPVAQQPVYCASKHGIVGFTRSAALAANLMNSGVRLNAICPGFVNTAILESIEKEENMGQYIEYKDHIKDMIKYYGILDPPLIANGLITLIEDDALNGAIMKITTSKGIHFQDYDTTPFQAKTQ
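20 nM HPGD preincubated 15 min at room temperature with compound in 50 mM Tris-HCl pH 8, 0.01% Tween 20. Started with 1 mM NAD+ and 30 uM prostaglandin E2; NADH fluorescence (360/450 nm) read 5 times over 30-s intervals, last minus first.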
Numbers stand for hits; - = inactive; ? = inconclusive; . = no result shown; [ ] = remark or other dose. Most compounds without a hit are left out; they make up all but 11% or so of the library. Unless noted, the call rests on the fitted dose curve; in most records, active means well fitted inhibition curve with a large enough effect (not every such curve was filed as active); inconclusive means small, poorly fitted or top-dose-only effect, or another doubt; inactive means no such curve, though single readings can be large or run the other way.

SMILES | PNC assembly inh | KDM4E inh | ALDH1A1 block | HPGD block
COc1ccccc1CNC(=O)C1(NC(=O)Nc2ccc(C)cc2)CCCCC1 | . | - | - | .
COc1ccc(NS(=O)(=O)c2ccc(NC(=S)NC(=O)/C=C/c3ccccc3)cc2)nn1 | - | - | ? | -
COc1ccc(C(=O)N2CCCC(CCC(=O)NCc3ccc(F)c(F)c3)C2)cc1F (stereo unspecified) | . | - | - | .
COc1cccc(CNC(=O)CCC2CCCN(C(=O)Cc3ccccc3F)C2)c1 (stereo unspecified) | . | - | 11µM | .
O=C(NCCCCc1ccccc1)C1CC(c2ccc(C(F)(F)F)cc2)=NO1 (stereo unspecified) | . | - | . | .
C=CCNC(=S)Nc1cccc(N)c1 | . | - | ? | .
O=C(C1CC1)N1CCc2cc(Br)cc(S(=O)(=O)NCc3ccc4c(c3)OCO4)c21 | - | - | 10µM | -
CCCCC[C@H](O)CC[C@H]1[C@H](O)CC(=O)[C@@H]1CCCCCCC(=O)O | . | - | - | -
CCOc1ccccc1-n1nnnc1SCc1nc2ccccc2s1 | - | - | 10µM | -
Cc1ccc(C(=O)NN2C(=O)C3C(C2=O)C2C=CC3C23CC3)cc1 (stereo unspecified) | . | - | - | .
Cn1cccc1/C=C1\SC(=S)N(NC(=O)c2ccccc2O)C1=O | . | - | . | .
CC(C)c1ccc(/C=C/C(=O)NC2CCCCC2)cc1 | - | - | - | -
Cc1c(N2C(=O)c3ccccc3C2(O)c2ccccc2)c(=O)n(-c2ccccc2)n1C (stereo unspecified) | . | - | . | .
CCOC(=O)C1CCCN(C(=O)c2ccc(Cl)cc2)C1 (stereo unspecified) | . | - | - | .
[O-]c1c[n+](-c2ccc(-[n+]3cc([O-])on3)cc2)no1 | . | 25µM | ? | .
COc1cc(Sc2ccc(C)cc2)c(OC)cc1N | - | - | 3.5µM | 28µM
COc1ccc(CNC(=O)c2c(O)c3cccc4c3n(c2=O)CCC4)cc1 | - | 0.79µM | - | -
C=CCn1c(CSCc2ccccc2)nnc1SCC(=O)N1CCN(c2ccccc2)CC1 | - | - | 0.79µM | .
Cc1cc(C)nc(NS(=O)(=O)c2ccc(NC(=O)CSc3nc4ccccc4[nH]3)cc2)n1 | - | - | 20µM | -
O=C(Oc1ccccc1-c1csnn1)c1cccs1 | . | - | 18µM | .
Cc1nc(CC(=O)c2ccc(O)cc2O)cs1 | ? | - | - | -
Cn1c(=O)[nH]c(=O)c2c1nc(N1CCCCCC1)n2CCOc1ccccc1 | . | - | - | .
Cc1ccc(C)c(Cn2nnc3c(=O)[nH]c(C4CCCN(C(=O)C5CCC5)C4)nc32)c1 (stereo unspecified) | - | - | ? | 4.5µM
COc1cc(NS(=O)(=O)c2ccc(OC)c(C)c2C)c(OC)cc1Cl | -108 | - | ? | -
CCN(CC(=O)NC(C)(C)C)C(=O)c1ccc2c(c1)S(=O)(=O)c1ccccc1C2=O | . | - | - | .
SMILES | PNC assembly inh | KDM4E inh | ALDH1A1 block | HPGD block
N#Cc1c(NC(=O)COC(=O)c2ccc(S(=O)(=O)N3CCCC3)cc2)sc2c1CCCCC2 | - | - | 10µM | .
Cc1ccc(C)c(Cn2nnc3c(=O)[nH]c(C4CCN(C(=O)c5cccs5)CC4)nc32)c1 | - | - | - | 0.56µM
COc1ccc(N2CCSC2C(=O)NN)cc1 (stereo unspecified) | - | - | 3.2µM | -
O=C1CC(Cc2ccccc2)C(=O)N1CCCn1ccnc1 (stereo unspecified) | ? | ? | 16µM | -
Cc1nn(-c2ccccc2)c(Cl)c1C(=O)N1CCN(c2ncnc3c2cnn3-c2ccccc2)CC1 | - | ? | 14.1µM | ?
COC(=O)c1ccccc1NC(=O)c1sc(=S)n(C)c1N | ? | - | 20µM | 22µM
Cc1ccc(-n2ncc(Br)c(Br)c2=O)cc1 | . | - | 3.2µM | .
CCOc1ccc(/C=C/C(=O)c2cc(Br)ccc(=O)c2O)cc1 | ? | 32µM | ? | ?
O=C(C1=C(O)C(=O)N(Cc2ccco2)C1c1cccnc1)c1cc2ccccc2o1 (stereo unspecified) | - | - | 14µM | -
Cc1ccc(S(=O)(=O)NCc2ccc(C(=O)N3CCN(Cc4ccccc4)CC3)cc2)cc1 | - | - | 11µM | -
Cc1ccc(C)c(S(=O)(=O)N=Nc2c(O)[nH]c3ccccc23)c1 | . | - | 10µM | .
CCOC(=O)CNc1nc(C(C)(C)C)nc2c1nnn2Cc1ccccc1Cl | ? | - | ? | -
CN(C)c1ccc(-c2cncnc2NCCN2CCOCC2)cc1 | . | . | - | .
C[C@H](NC(=O)Nc1cccc(Br)c1)C(=O)O | . | - | . | .
O=[N+]([O-])c1cc(S(=O)(=O)C(F)(F)F)ccc1Sc1nc2ccccc2s1 | - | - | - | 25µM
O=C(CCl)N1N=C(c2cccs2)CC1c1ccco1 (stereo unspecified) | . | ? | 0.447µM | .
COc1ccc(Br)cc1/C=N/NC(=O)CN1CCN(Cc2ccccc2)CC1 | . | - | ? | .
COC(CC(=O)NNC(=S)Nc1ccccc1)OC | . | - | - | .
COC(=O)c1sc2nc(CN3CCN(c4cccc(C(F)(F)F)c4)CC3)[nH]c(=O)c2c1C | ? | - | ? | .
O=c1cc(-c2ccc(O)c(O)c2)oc2cc(O)c(C3OC(CO)C(O)C(O)C3O)c(O)c12 (stereo unspecified) | . | 14µM | - | .
Cc1ccc(N=Nc2c(C)[nH]n(C(N)=S)c2=O)cc1 | . | - | ? | .
COc1ccc(NC(=O)C(c2cc3c(cc2[N+](=O)[O-])OCO3)N2CCN(C=O)CC2)cc1 (stereo unspecified) | ? | ? | ? | -
C=CCOc1c(CNc2ccc3[nH]c(=O)[nH]c3c2)cccc1OC | . | 20µM | - | .
Cc1ccc(NC(=O)c2cc(S(=O)(=O)c3ccccc3)ccc2Cl)cc1 | - | - | 10µM | -
COCCCN=Cc1c(C)[nH]n(-c2ccc(Br)cc2Br)c1=O | . | - | ? | .
SMILES | PNC assembly inh | KDM4E inh | ALDH1A1 block | HPGD block
CCOC(=O)c1cnc(N(C)C)nc1SC(=N)N | . | . | ? | -
NNS(=O)(=O)c1ccc(N2CCCC2=O)c([N+](=O)[O-])c1 | . | ? | 18µM | .
CCN(CC)c1ccc(C=Nc2cc(C)ccc2C)c(O)c1 | - | - | ? | -
COc1ccc(CNC(=O)c2c(O)c3cccc4c3n(c2=O)CCC4)cc1OC | ? | - | - | -
CCOC(=O)CSc1nnc2n(Cc3ccccc3)c(=O)c3c4c(sc3n12)CCC4 | ? | - | - | .
CCNc1nc2ccccc2[nH]1 | -109 | - | - | -
N#Cc1c(SCC(N)=O)nc2c(c1-c1ccncc1)CCCC2 | . | - | - | .
C/C(N=Nc1nc2ccccc2s1)=N\Nc1ccccc1O | . | - | . | .
Cc1ccc(-c2csc(N/N=C/C=C/c3ccccc3)n2)cc1 | - | - | 22µM | -
O=[N+]([O-])c1ccc(C(=S)N2CCCC2)cc1 | . | - | ? | .
O=C(CSc1ccccc1)Nc1ccc(S(=O)(=O)NCC2CCCO2)cc1 (stereo unspecified) | ? | - | 22µM | ?
CCOCCCNC(=S)N1CCN(Cc2ccco2)CC1 | . | - | 14.1µM | .
